This passage reports nuclei count, normalised and p53-positive nuclei, normalised results from PubChem BioAssay AID1508601 (ICCB-Longwood Screening Facility, Harvard Medical School, 2020).

A short description of assay [1]: nuclear p53 accumulation, HPV+ cells – imaging, p53-positive nuclei imaging, 24 h, 48 h (AID 1508601). To be noted: 24/48 h.
The target of assay [2] is Cellular tumor antigen p53 (Homo sapiens) (UniProt P04637). The assay is described as above. To be noted: 24/48 h, stronger effect = higher value.
The mark [3] stands for this setting: measured here: cell number at 24 h, concentration not given here.
Where [4] appears, read: measured here: cell number at 48 h, concentration not given here.
Setting [5] is: measured here: p53 positive nuclei at 24 h, concentration not given here.
[6] abbreviates: measured here: cell number at 24 h, Library stock concentration: 10 mM.
Setting [7] is: measured here: cell number at 48 h, Library stock concentration: 10 mM.
Setting [8] is: Library stock concentration: 10 mM.
[9] abbreviates: measured here: p53 positive nuclei at 24 h, Library stock concentration: 10 mM.
The mark [10] stands for this setting: measured here: cell number at 24 h, Library stock concentration: 3.33 mM.
Setting [11] is: measured here: cell number at 48 h, Library stock concentration: 3.33 mM.
The mark [12] stands for this setting: Library stock concentration: 3.33 mM.
[13] abbreviates: measured here: p53 positive nuclei at 24 h, Library stock concentration: 3.33 mM.

Several values for one entry are separate records, joined by “and”; a condition that tells them apart may be missing. Identical values can stand only once. In all, about 5,700 compounds went through this assay and about 85 (1%) were called active. The sample holds actives, similar compounds and a random draw of the others, so the mix is not that of the screen. Rule as the data show it: active = p53-positive nuclei above about 36% (passing the limit was not always enough); inactive = the rest. Some compounds were tested as several samples or in several runs, with calls that do not always agree.

Chain of Cellular tumor antigen p53 (Homo sapiens) (P04637 whole entry, looked up): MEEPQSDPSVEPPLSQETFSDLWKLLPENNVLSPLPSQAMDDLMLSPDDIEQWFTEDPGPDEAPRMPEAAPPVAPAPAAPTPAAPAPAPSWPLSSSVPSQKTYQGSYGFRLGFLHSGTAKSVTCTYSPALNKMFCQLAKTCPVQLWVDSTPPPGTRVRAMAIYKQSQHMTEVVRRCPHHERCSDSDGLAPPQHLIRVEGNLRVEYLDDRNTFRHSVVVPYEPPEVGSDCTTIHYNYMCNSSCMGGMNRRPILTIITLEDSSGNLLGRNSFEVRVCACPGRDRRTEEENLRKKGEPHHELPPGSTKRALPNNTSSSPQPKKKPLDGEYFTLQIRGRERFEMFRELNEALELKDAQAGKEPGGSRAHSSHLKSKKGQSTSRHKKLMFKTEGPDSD

In the case of `CC1=C(O)C(=O)C=C2C1=CC=C1[C@@]2(C)CC[C@@]2(C)[C@@H]3C[C@](C)(C(=O)O)CC[C@]3(C)CC[C@]12C`, the nuclei count, normalised in assay [1] (setting [3]) is 88.7% and 27%; in assay [1] (setting [4]), 109% and 15.7%. Also, the p53-positive nuclei, normalised in assay [2] (concentration not given here) was 0.0329% (inactive) and 96.6% (active); in assay [2] (setting [5]), 0.225% and 93.4%.

As for `CC1=C(O)C(=O)C=C2C1=CC=C1[C@@]2(C)CCC2(C)C3C[C@](C)(C(=O)O)CC[C@]3(C)CC[C@]12C` (stereo partly drawn), the nuclei count, normalised came to 94.9% in assay [1] (measured here: cell number at 24 h, Library stock concentration: 80 uM); 109% in assay [1] (measured here: cell number at 24 h, Library stock concentration: 400 uM); 92% in assay [1] (measured here: cell number at 24 h, Library stock concentration: 2 mM); 46.3% in assay [1] (setting [6]); 95.5% in assay [1] (measured here: cell number at 48 h, Library stock concentration: 80 uM); 109% in assay [1] (measured here: cell number at 48 h, Library stock concentration: 400 uM). The nuclei count, normalised in assay [1] (measured here: cell number at 48 h, Library stock concentration: 2 mM) worked out at 91.7%; in assay [1] (setting [7]), 28.8%. The p53-positive nuclei, normalised is 0.0324% (inactive) in assay [2] (Library stock concentration: 80 uM); 0.159% (inactive) in assay [2] (Library stock concentration: 400 uM); 0.635% (inactive) in assay [2] (Library stock concentration: 2 mM); 9.53% (inactive) in assay [2] (setting [8]); 0.113% in assay [2] (measured here: p53 positive nuclei at 24 h, Library stock concentration: 80 uM); 0.398% in assay [2] (measured here: p53 positive nuclei at 24 h, Library stock concentration: 400 uM). The p53-positive nuclei, normalised came to 0.116% in assay [2] (measured here: p53 positive nuclei at 24 h, Library stock concentration: 2 mM) and 10.2% in assay [2] (setting [9]).

`CC1=C(O)C(=O)C=C2C1=CC=C1[C@@]2(C)CC[C@@]2(C)C3C[C@](C)(C(=O)O)CC[C@]3(C)CC[C@]12C` (stereo partly drawn): the nuclei count, normalised in assay [1] (measured here: cell number at 24 h, Library stock concentration: 46 uM) is 117%; in assay [1] (measured here: cell number at 24 h, Library stock concentration: 278 uM), 114%; in assay [1] (measured here: cell number at 24 h, Library stock concentration: 1.67 mM), 57.4%; in assay [1] (setting [6]) it was 47.5%; in assay [1] (measured here: cell number at 48 h, Library stock concentration: 46 uM), 112%; in assay [1] (measured here: cell number at 48 h, Library stock concentration: 278 uM), 104%. The nuclei count, normalised in assay [1] (measured here: cell number at 48 h, Library stock concentration: 1.67 mM) stood at 48.7%; in assay [1] (setting [7]), 31.9%. Further, the p53-positive nuclei, normalised was 0.197% (inactive) in assay [2] (Library stock concentration: 46 uM); 0.188% (inactive) in assay [2] (Library stock concentration: 278 uM); 8.51% (inactive) in assay [2] (Library stock concentration: 1.67 mM); 26.6% (inactive) in assay [2] (setting [8]); -0.0305% in assay [2] (measured here: p53 positive nuclei at 24 h, Library stock concentration: 46 uM); -0.0276% in assay [2] (measured here: p53 positive nuclei at 24 h, Library stock concentration: 278 uM). Also, the p53-positive nuclei, normalised in assay [2] (measured here: p53 positive nuclei at 24 h, Library stock concentration: 1.67 mM) came out at 9.81%; in assay [2] (setting [9]), 29.3%.

For the compound `CCCCCCCCCCCC[N+](C)(C)CCOc1ccccc1`, the values for the nuclei count, normalised in assay [1] (setting [10]) and in assay [1] (setting [11]) were 115% and 110%, respectively. Besides, the p53-positive nuclei, normalised was -0.174% (inactive) in assay [2] (setting [12]) and -0.284% in assay [2] (setting [13]).

Take `CCCCC/C=C\C/C=C\C/C=C\C/C=C\CCCCOC(CO)CO`: the nuclei count, normalised came out at 104% in assay [1] (setting [3]) and 111% in assay [1] (setting [4]). Further, the p53-positive nuclei, normalised in assay [2] (concentration not given here) was 0.099% (inactive); in assay [2] (setting [5]), 0.34%.

`CC=C(C)C(=O)NC(c1ccccc1)C(O)C(=O)OC1C[C@@]2(O)C(OC(=O)c3ccccc3)[C@@H]3[C@]4(OC(C)=O)COC4CC(O)[C@@]3(C)C(=O)C(OC(C)=O)C(=C1C)C2(C)C` (stereo partly drawn): the nuclei count, normalised in assay [1] (setting [10]) was determined as 33.5%; in assay [1] (setting [11]), 28.1%. In addition, the figures for the p53-positive nuclei, normalised in assay [2] (setting [12]) and in assay [2] (setting [13]) were 1.63% (inactive) and -0.0935%, respectively.

For `OC1CN2CCC(O)[C@H]2C(O)C1O` (stereo partly drawn), the nuclei count, normalised in assay [1] (measured here: cell number at 24 h, Library stock concentration: 500 nM) was found to be 98.9%; in assay [1] (measured here: cell number at 24 h, Library stock concentration: 1.5 uM), 116%; in assay [1] (measured here: cell number at 24 h, Library stock concentration: 4.6 uM) it was 110%; in assay [1] (measured here: cell number at 24 h, Library stock concentration: 13.7 uM), 107%; in assay [1] (measured here: cell number at 24 h, Library stock concentration: 41 uM), 109%; in assay [1] (measured here: cell number at 24 h, Library stock concentration: 123 uM), 108%. Moreover, the nuclei count, normalised was 107% in assay [1] (measured here: cell number at 24 h, Library stock concentration: 370 uM); 107% in assay [1] (measured here: cell number at 24 h, Library stock concentration: 1.111 mM); 105% in assay [1] (measured here: cell number at 24 h, Library stock concentration: 3.333 mM); 105% in assay [1] (setting [6]); 102% in assay [1] (measured here: cell number at 48 h, Library stock concentration: 500 nM); 111% in assay [1] (measured here: cell number at 48 h, Library stock concentration: 1.5 uM). Also, the nuclei count, normalised in assay [1] (measured here: cell number at 48 h, Library stock concentration: 4.6 uM) worked out at 108%; in assay [1] (measured here: cell number at 48 h, Library stock concentration: 13.7 uM), 105%; in assay [1] (measured here: cell number at 48 h, Library stock concentration: 41 uM), 110%; in assay [1] (measured here: cell number at 48 h, Library stock concentration: 123 uM) it was 108%; in assay [1] (measured here: cell number at 48 h, Library stock concentration: 370 uM) it was 106%; in assay [1] (measured here: cell number at 48 h, Library stock concentration: 1.111 mM) it was 102%. Further, the nuclei count, normalised in assay [1] (measured here: cell number at 48 h, Library stock concentration: 3.333 mM) was 106%; in assay [1] (setting [7]) it was 104%. The p53-positive nuclei, normalised was -0.0904% (inactive) in assay [2] (Library stock concentration: 500 nM); 0.192% (inactive) in assay [2] (Library stock concentration: 1.5 uM); 0.0933% (inactive) in assay [2] (Library stock concentration: 4.6 uM); -0.133% (inactive) in assay [2] (Library stock concentration: 13.7 uM); -0.107% (inactive) in assay [2] (Library stock concentration: 41 uM); 0.0873% (inactive) in assay [2] (Library stock concentration: 123 uM). Also, the p53-positive nuclei, normalised in assay [2] (Library stock concentration: 370 uM) was 0.261% (inactive); in assay [2] (Library stock concentration: 1.111 mM) it was -0.0118% (inactive); in assay [2] (Library stock concentration: 3.333 mM), 0.175% (inactive); in assay [2] (setting [8]), -0.135% (inactive); in assay [2] (measured here: p53 positive nuclei at 24 h, Library stock concentration: 500 nM), -0.068%; in assay [2] (measured here: p53 positive nuclei at 24 h, Library stock concentration: 1.5 uM) it was 0.213%. Also, the p53-positive nuclei, normalised in assay [2] (measured here: p53 positive nuclei at 24 h, Library stock concentration: 4.6 uM) is -0.135%; in assay [2] (measured here: p53 positive nuclei at 24 h, Library stock concentration: 13.7 uM), -0.189%; in assay [2] (measured here: p53 positive nuclei at 24 h, Library stock concentration: 41 uM), 0.0835%; in assay [2] (measured here: p53 positive nuclei at 24 h, Library stock concentration: 123 uM), 0.197%; in assay [2] (measured here: p53 positive nuclei at 24 h, Library stock concentration: 370 uM), 0.0352%; in assay [2] (measured here: p53 positive nuclei at 24 h, Library stock concentration: 1.111 mM), -0.189%. The p53-positive nuclei, normalised in assay [2] (measured here: p53 positive nuclei at 24 h, Library stock concentration: 3.333 mM) was -0.0741%; in assay [2] (setting [9]), 0.108%.
